# The supplement of paper PMC6555819
# Legend:
# Experiment in all cases: PBM binding z-score (relative to random genomic background probes); higher = stronger binding; sequences stand for … in GC…GCGATTGACAGCGTAGAATGAAGG
# [1] = tested on: FXR:RXRa (NR concentration 270 nM, RXRa partner concentration 90 nM)
# Summary of the method: (§1)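 Binding buffer was PBS pH 7.4 with 2% milk, 0.02% Triton X-100, 1 mM DTT, 0.2 mg/mL BSA and 0.4 mg/ml salmon testes DNA. In it, ligand-free nuclear receptor dimers were incubated 1 h on custom Agilent 4×180K protein-binding microarrays carrying double-stranded probes. Antibodies against each partner (one per run) detected binding, and z-scores were calculated against random background probes after regression normalization of scanned fluorescence.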
# [2] = tested on: LXRa:RXRa (NR concentration 270 nM, RXRa partner concentration 90 nM)
# Summary of the method: as §1
# [3] = tested on: LXRa homodimer (NR concentration 270 nM)
# Summary of the method: as §1
# [4] = tested on: LXRb:RXRa (NR concentration 270 nM, RXRa partner concentration 90 nM)
# Summary of the method: as §1
# [5] = tested on: LXRb homodimer (NR concentration 270 nM)
# Summary of the method: as §1
# [6] = tested on: PPARa:RXRa (NR concentration 270 nM, RXRa partner concentration 90 nM)
# Summary of the method: as §1
# [7] = tested on: PPARg:RXRa (NR concentration 180 nM, RXRa partner concentration 90 nM)
# Summary of the method: as §1
# [8] = tested on: PPARg:RXRa 270nM:90nM, anti-RXR (NR concentration 270 nM, RXRa partner concentration 90 nM)
# Summary of the method: as §1
# [9] = tested on: PPARg:RXRa 30nM:10nM, anti-RXR (NR concentration 30 nM, RXRa partner concentration 10 nM)
# Summary of the method: as §1
# [10] = tested on: PPARg:RXRa 90nM:30nM, anti-RXR (NR concentration 90 nM, RXRa partner concentration 30 nM)
# Summary of the method: as §1
Sequence,PBM binding z-score [1],PBM binding z-score [2],PBM binding z-score [3],PBM binding z-score [4],PBM binding z-score [5],PBM binding z-score [6],PBM binding z-score [7],PBM binding z-score [8],PBM binding z-score [9],PBM binding z-score [10]
CGAACTAGGTCAAAGGACAGTGGAAGGCGACGTA,3.72,2.62,-0.0912,1.47,-0.761,5.49,9.71,8.34,8.02,9.05
CGTCCAAGGTCAGTGAGGTCAGTGAATGCCGAGT,5.29,4.25,2.06,3.89,-0.0298,4.72,3.46,4.07,0.585,2.61
CGTCCAAGGTCATAGGAGTTCAGTGAAGACAGAT,7.7,7.41,5.13,5.15,0.66,5.9,4.86,5.44,1.9,4.2
ATATCTAGGTTAGGGTCATTCAGAAAGTAGGGAA,4.54,4.26,1.73,4.39,2.24,5.65,7.73,6.5,4.33,6.58
CCTTACGGGTCAAGGTTATATCACGGGTGGTACG,5.41,3.89,0.787,3.34,0.134,4.99,4.26,4.7,1.6,3.52
ACTAATTGGTCAGCTGAGGTCACACACAATTCGG,3.46,3.25,2.59,3.68,1.15,4.06,2.17,2.77,1.23,1.88
TCTCGGAGGACACGAAAGGTCAGTGCTCGACATC,2.42,3.37,3.24,2.99,-0.000616,2.99,0.746,2.29,2.43,2.19
AGTCAAAGTTCACGAGGTAACGTAAGATTCAGCT,7.1,6.36,3.51,4.18,1.13,5.7,7.78,7.53,4.79,7.08
CGAACTAGGTCAAAGAACAGTGAAAGGCGACGTA,3.3,1.96,-0.252,1.43,-0.259,4.66,8.35,7.08,5.63,7.35
CGAACTAGGTCGAAGGACAGTGAAAGGCGACGTA,-0.0707,-0.21,-0.395,-0.3,-1.11,2.52,5.13,5.69,2.98,5.61
GCTAGTTTGTCAGTAAAAGGTCACACACCGGTCG,3.28,4.33,4.39,4.2,1.2,4.42,3.19,5.47,3.23,5.43
ATCGAAATGTCGTGAGGTGAGTATACAGAAAGGC,0.101,-0.0819,-0.191,-0.0754,-0.00242,-0.0374,0.546,-0.0357,-0.12,0.0916
AATACAGGGTCCTCGTAGGCCAGAGTACGCACAG,-0.0498,-0.32,-0.268,-0.362,-0.321,0.0293,0.721,-0.0515,-0.317,-0.0938
CCTACTGGGCCATACAGAGGTCATTGATCATATG,2.83,4.1,5.31,3.73,0.274,3.89,2.98,3.58,1.03,2.85
AATACAGGGTCACTTGGCCAGAGTAGGTACGAAT,6.52,5.13,1.39,4.27,1.54,5.49,5.84,5.4,2.24,4.19
TCTCGGAGGACACGAAAGGTGAGAGCTCGACATC,0.988,0.364,-0.458,-0.112,-0.994,1.22,0.346,1.01,2.1,1.25
CGAACTAGGTGAAAGGACAGTGAAAGGCGACGTA,-0.276,-0.418,-0.4,-0.115,-0.863,4.46,8.84,7.7,6.77,8.31
CGAACTAGATCACCAGGACAGTGAAGAGGTTGGA,-0.196,-0.468,-0.072,-0.702,-0.495,-0.082,0.66,-0.0755,-0.0214,-0.286
CAACCTAGGTCACCGGAAGGTCAAAGTCCGCATG,7.05,6.32,5.53,5.93,1.49,5.6,6.23,6.31,3.11,5.38

Sequence,PBM binding z-score [1],PBM binding z-score [2],PBM binding z-score [3],PBM binding z-score [4],PBM binding z-score [5],PBM binding z-score [6],PBM binding z-score [7],PBM binding z-score [8],PBM binding z-score [9],PBM binding z-score [10]
CCTAGTTGGTCAGGAGGTCACAAACCGGATATGA,3.32,2.85,1.66,3.16,0.659,3.98,3.09,3.7,1.19,2.73
CGAACTGGGTCAAAGGACAGTGAAAGGCGACGTA,3.03,1.55,-0.452,1.37,-0.785,5.23,10.1,8.57,7.98,9.33
ATATGTAGGTCAGCTGGGGTCATTCAGACTAGGC,6.69,6.41,5.01,5.39,1.51,6.15,9,7.13,5.31,7.16
CCTACTGGGGCACGAAAGGTCATTGATTCAGTGA,4.09,5.15,4.81,4.57,0.0561,4.99,6.01,5.54,2.79,4.75
CGAACTAGGTCCCCAGGACAGTGAAGAGGTTGGA,-0.407,-0.759,-0.417,-0.926,-1.3,0.171,0.418,0.762,-0.453,0.0759
GCTTACGGGTCAAAGGTTATAGTATGAATAGAAT,6.98,5.83,0.73,5.84,0.6,6.76,11.2,9.15,8.51,9.75
ACTCGGAGGACAAACGTCAGAGCTACGCCAGTGA,-0.117,-0.418,-0.482,-0.769,-0.602,-0.386,0.904,0.765,-0.389,0.589
CCTACTGGGCCATTCAGAGGTTATTGATCATATG,0.119,0.693,0.815,0.664,-0.334,1.55,0.601,1.23,0.0553,0.458
GCTGCTAGGTAAGGTTGGTCAGCTAACGGGTACG,-0.225,-0.495,-0.455,-0.746,-0.795,-0.411,-0.199,-0.51,-0.761,-0.734
ATATGAAGGTTAGGGTCATTCAGAAAGTAGGGAA,5.27,4.18,1.26,4.52,1.7,5.23,4,4.02,1.82,2.87
ATCGAATGGTCGAGGTGAGTATAGAGAAAGGGAA,0.114,-0.0823,-0.329,-0.326,-0.256,0.069,0.444,-0.0117,0.061,0.091
CCGACTGGGGCAAAGGTTACCATGCTCAGTACGA,1.68,1.51,-0.384,1.97,-0.983,5.76,11,9.85,11.5,11.4
TAGCATAGGTCATGCGGGCCAGTATAGTGTCGGC,5.29,5.13,0.874,3.33,-0.127,5.22,4.08,4.44,0.97,3.18
CGAACTAGGTTAAAGGACAGTGAAAGGCGACGTA,-0.0523,0.122,-0.254,0.129,-0.736,3.82,7.8,7.53,7.49,8.79
ACTAGTTGTTCAGCTGAGGTCACACACAATTCGG,3.49,3.18,2.25,3.55,0.715,3.83,1.53,1.94,0.705,1.03
TCTAGTTGGTTACGGAGGTCACACACGACGGGTA,2.67,3.44,3.06,3.14,1.06,3.67,2.59,3.61,3.44,3.42
CTCGAAAGGTCGGTTGAGGTCAGTATACGGATAA,5.06,5.23,1.74,3.81,0.351,3.83,1.26,2.17,0.448,1.75
CCGTACGGGTCAAGGTTATAGCACGGGTGGTACG,5.23,3.78,-0.221,3.11,-0.132,4.76,4.03,4.28,1.2,2.77
TCTCGGATGACACGAAAGGTCAGAGCTCGACATC,2.84,3.68,2.02,3.4,0.368,3.8,1.38,2.75,2.83,2.72
